Assay outcomes from PubChem.
Bim-Mcl-1 – disrupts Bim peptide binding to human Mcl-1 | Bead-based flow cytometry, Bim peptide-Mcl-1 binding | inhibition, % at 10 µM | actives 0.1% (n = 190,000) | AID 1009; in the data active = inhibition above about 40%;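 also: 0% = no compound tracer wells and 100% = peptide blocker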
Target sequence (Q07820 whole entry, looked up): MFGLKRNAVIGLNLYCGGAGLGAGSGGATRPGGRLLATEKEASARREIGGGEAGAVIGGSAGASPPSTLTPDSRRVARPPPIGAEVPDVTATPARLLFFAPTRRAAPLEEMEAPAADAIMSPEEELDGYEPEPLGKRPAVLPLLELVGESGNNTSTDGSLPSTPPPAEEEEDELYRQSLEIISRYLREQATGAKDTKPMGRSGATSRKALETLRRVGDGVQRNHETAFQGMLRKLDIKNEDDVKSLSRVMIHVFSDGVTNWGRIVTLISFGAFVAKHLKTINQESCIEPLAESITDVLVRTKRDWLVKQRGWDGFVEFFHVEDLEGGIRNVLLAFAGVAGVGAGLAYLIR
14-3-3 Bad PPI – disrupts binding of bovine 14-3-3 zeta to phospho-Bad peptide; P63103; TR-FRET 14-3-3zeta/Dy647-pBad peptide displacement, 1 h; inhibition, % at 21.7 µM; actives 0.71% (n = 220,000); AID 781;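 active = inhibition above about 70%, limit read from the data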;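 also: 0% = full 14-3-3 plus peptide FRET controls and 100% = background without 14-3-3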
Mcl1-Noxa inh – Mcl-1/Noxa interaction inhibition; Q07820; TR-FRET Mcl-1/Noxa peptide binding, 2 h; actives 1.5% (n = 220,000); inhibition, % at 21.7 µM;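 active = compounds that cut the protein-peptide binding signal by more than 50% relative to plate controls in a single-dose test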;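 also: His-tagged Mcl-1 with rhodamine Noxa BH3 peptide and terbium anti-His antibody; 0% = Mcl-1 plus Noxa peptide wells and 100% = peptide-only wells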
p47phox inh – blocks human p47phox regulatory protein of NADPH oxidases | P14598 | p47phox/p22phox peptide binding, fluorescence polarization, 2 h | inhibition, % at 24.7 µM | actives 0.53% (n = 220,000) | AID 1274;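 active = inhibition above about 30%, limit read from the data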;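 also: 0% = p47phox with labelled peptide and 100% = labelled peptide alone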
Mcl1-Bid inh – Mcl-1/Bid interaction inhibition; Q07820; TR-FRET Mcl-1/Bid-Dy647 peptide binding, 1536-well; inhibition, % at 21.7 µM; actives 0.97% (n = 220,000); AID 1021;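 active = compounds that cut the binding signal by more than half at the single screening dose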;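 also: His-tagged Mcl-1 with europium anti-His antibody binding Bid BH3 peptide; 0% = Mcl-1 plus peptide wells and 100% = peptide-only wells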
* marks the source's active call; other numbers are inactive results; x = no result shown; [ ] = remark or other dose. The list is not random: actives were taken first. Their share in the collection is about 3.2%.

SMILES	Bim-Mcl-1	14-3-3 Bad PPI	Mcl1-Noxa inh	p47phox inh	Mcl1-Bid inh
CCOC(=O)C1CCN(C(=O)COc2ccc(S(=O)(=O)N3CCCC3)cc2C)CC1	2	-13	5	-4	-20
O=C(COc1ccccc1)NC1CCCc2ccccc21 (centres undefined)	-4	-4	-2	-5	-26
N#CCCN1CCN(C(=O)c2c(N)no[n+]2[O-])CC1	-23	-6	-1	-12	-2
Cc1sc2ncnc(NCC(c3ccco3)N(C)C)c2c1C (centres undefined)	0	82*	-8	-12	49
O=c1c(CN2CCN(c3ccccn3)CC2)coc2ccccc12	-8	-1	20	14	0
COc1ccccc1NC(=O)c1cc2cc(Br)ccc2cc1O	x	5	88*	-26	-34
Cc1ccc(C(=O)NNC(=O)c2ccc3ncccc3c2)cc1	50*	4	-4	33*	-9
Cc1c(C#N)c(=O)c(-[n+]2ccccc2)c([S-])n1-c1ccc(Cl)cc1	x	-1	1	-9	-50
CC(C)CNC(=O)CSc1nc2scc(-c3ccccc3)c2c(=O)[nH]1	0	-22	54*	-23	-73
O=C(C1CCN(CC2CC=CCC2)CC1)N(CCc1ccccc1)Cc1ccccc1 (centres undefined)	-1	17	25	-1	74*
Cn1nc(-c2ccc(Cl)cc2)cc1NC(=O)CSCC(=O)O	x	-12	1	-8	-15
COc1ccc(/C=N/Nc2ncnc3c2[nH]c2ccccc23)c(OC)c1OC	-5	49	55*	15	49
O=C(C[n+]1ccc(Cc2ccccc2)cc1)Nc1ccccc1	2	-12	1	-2	-44
Cc1ccc(-c2cc(C(=O)O)c3cc(Br)ccc3n2)o1	1	6	93*	-1	18
COc1cccc(-c2csc(N3CCN(C(=S)Nc4ccccc4Cl)CC3)n2)c1	-1	-12	13	-44	-71
COc1cc(CN(C)CCc2ccccn2)cc(OC)c1OC	1	73*	17	1	26
Cc1cccc(N2CC(O)(c3cccs3)[N+]3=C2CCCCC3)c1 (centres undefined)	4	83*	6	-12	-37
O=C(CCCCO)CCCCCCCC[C@H]1N[C@H](CO)[C@H](O)[C@@H]1O[C@@H]1O[C@H](CO)[C@@H](O)[C@H](O)[C@H]1O	-2	-5	-1	-6	-7
CCN(C(=O)Cc1ccccc1OC)c1nnc(-c2ccncc2)s1	1	79*	4	0	13
COc1ccc2[nH]c3c(=O)n(Cc4ccc(C(=O)N5CCCCCC5)cc4)c(=S)[nH]c3c2c1	-3	10	60*	-8	-10
COc1ccc(CN2CCN(C(=O)CC(C)C)CC2)c2ccccc12	-1	83*	13	0	12
Cc1ccccc1N1C(=O)c2sc3nc4c(c(=O)n3c2C1=O)CCC4	-3	2	50	69*	-1
Cc1ccc(-n2c(CSc3nc(C)cc(C)n3)nnc2SCC(=O)Nc2nccs2)cc1	x	-3	15	36*	-51
COc1cccc(/C=C/C(=O)OCC(=O)Nc2ccc(Cl)c(S(=O)(=O)N(C)C)c2)c1OC	0	-10	24	-40	-7
Cn1ccnc1C(=O)c1ccc(NN)c([N+](=O)[O-])c1	-2	-18	9	2	-35
SMILES	Bim-Mcl-1	14-3-3 Bad PPI	Mcl1-Noxa inh	p47phox inh	Mcl1-Bid inh
O=C(NNc1ccccc1C(F)(F)F)c1sccc1Br	x	-8	7	-7	-16
COc1ccc(OC)c([N+](=O)[O-])c1C(N)=O	0	55	56*	16	-45
COc1ccc(OC)c(C2CC(=O)N3CN(c4ccccc4)CSC3=C2C#N)c1 (centres undefined)	-4	6	27	-9	-34
CNC(=O)c1nnn(Cc2ccccc2)c1NC(C)=O	-2	9	12	-15	-8
O=C(Cc1cccs1)Nc1ccc(-c2nnn(CC(=O)N3CCOCC3)n2)cc1	-2	1	56*	-51	-36
C/C(=N\NC(=O)c1ccccc1F)c1ccc2c(c1)Nc1ccccc1S2	0	-2	62*	-63	-12
CC1(OC(=O)c2cccs2)C(=O)C=C2C=C3CCCN3C=C2C1=O (centres undefined)	x	7	72*	16	-64
Cc1ccc(-c2cc(C(=O)NC3=NCCS3)c3cc(Br)ccc3n2)o1	8	-7	102*	-79	51*
